# Hits are enriched below; roughly 6.5% of the tested compounds scored in any of these assays.
# VACV mCherry inh = qHTS for Stage-Specific Inhibitors of Vaccinia Orthopoxvirus: mCherry Reporter Primary qHTS; Vaccinia virus mCherry reporter infection, fluorescence; Potency, µM (titrated, usually from 36.5 µM), without a hit: at the highest dose activity change, negative = inhibition, usual class: inhibitors; hit rate 0.63% among 310,000; calls by dose curve; tested in A549 cells; further: potency means the concentration at half of the fitted maximal effect; nearly all actives have a fitted effect of over 35% in size
# HCMV antiviral = qHTS Assay for inhibitors of the human cytomegalovirus (HCMV); HFF cells, HCMV-luciferase reporter, 72 h; hits give low values; activity change, negative = inhibition, % at 57.5 µM; hit rate 4.5% among 410,000; AID 1259415, 2018; in the data active means activity change below about -60%; inconclusive means no clear call, values can overlap the other calls; inactive means above about -39%
#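 Human foreskin fibroblasts infected with luciferase-reporter HCMV at MOI 1 PFU/cell, compounds at two doses. Luciferase measured 72 h post infection; normalized to buffer-only basal and Salinomycin (10uM) controls.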
# Vaccinia Venus = qHTS for Stage-Specific Inhibitors of Vaccinia Orthopoxvirus: Venus Reporter Primary qHTS; Vaccinia virus Venus reporter expression, fluorescence; Potency, µM (titrated, usually from 36.5 µM), for the others: at the highest dose activity change, negative = inhibition, most hits filed as inhibitors; hit rate 0.46% among 330,000; calls by dose curve; tested in A549 cells; further: potency means the concentration at half of the fitted maximal effect; nearly all actives have a fitted effect of over 30% in size
# LASV entry inh = qHTS for Inhibitors of binding or entry into cells for Lassa Virus; Lassa virus pseudotype entry inhibition, cell reporter; Potency, µM (series often up to 37.9 µM), for inactives: top-dose activity change, negative = inhibition, most hits filed as inhibitors; hit rate 1.2% among 300,000; calls by dose curve; tested in HEK293 cells; further: potency means the concentration at half of the fitted maximal effect; nearly all actives have a fitted effect of over 50% in size
# Marburg entry inh = qHTS for inhibitors of binding or entry into cells for Marburg Virus | Marburg virus pseudotyped entry inhibition, cell reporter | Potency, µM (titrated, usually from 37.8 µM), for inactives: at the top dose activity change, negative = inhibition, hits mostly inhibitors | hit rate 1.8% among 300,000; calls by dose curve; tested in HEK293 cells; further: potency means the concentration at half of the fitted maximal effect
# FMDV inh = High Throughput Screening for Foot and Mouth Disease Virus Antivirals | FMDV antiviral cell-based qHTS | Potency, µM (top dose mostly 57.9 µM), inactives show at the top dose activity change, negative = inhibition, most hits filed as inhibitors | hit rate 1.2% among 410,000; calls by dose curve; tested in HEK293T cells; further: read-out not given here; potency means the concentration at half of the fitted maximal effect; nearly all actives have a fitted effect of over 45% in size
# Starred values were filed as active, the others as inactive; i = inactive; ? = inconclusive; . = not tested or not shown; ! = not confirmed by another sample; [ ] = remark or other dose. On the % scale 0 is the no-effect control and ±100 the full control effect.
SMILES,VACV mCherry inh,HCMV antiviral,Vaccinia Venus,LASV entry inh,Marburg entry inh,FMDV inh
Cn1ccc2c(-c3ccc(F)cc3)cc3c(c21)C1CCC3O1 (stereo not given),.,.,.,1%[46.1 µM],.,.
O=C(NC(CC1=CCCCC1)c1ccc2ccccc2c1)C(F)(F)F (stereo not given),.,.,.,.,-17%[14.2 µM],.
CCCc1c(C(=O)N/N=C(\CC)c2ccccc2)nnn1-c1nonc1N,-8%,-63*,-3%,.,.,-16%
Cc1cc(C(=O)C(C)OC(=O)c2ccc(NC(=O)CC#N)cc2)c(C)n1-c1ccccc1 (stereo not given),?,-63*,-19%,?,?,16µM*
O=C(C1CCCN(S(=O)(=O)c2ccc(Br)s2)C1)N1CCCCCC1 (stereo not given),.,-17,-26%,-13%,-10%,?
CCOC(=O)N/N=C/c1cn(CCCOc2ccccc2)c2ccccc12,-24%,51,-13%,?,?,-23%
CN1C(=O)C(C(Nc2ccccc2)c2ccc(F)cc2)c2ccccc21 (stereo not given),.,7,.,.,.,.
Cc1cc(Br)ccc1NC(=O)CCS(=O)(=O)c1cccc2nsnc12,-2%,-24,-7%,19%[46.1 µM],12%[46.1 µM],1%
Cc1cc(NC(=O)COC(=O)c2ccccc2OCCOc2ccccc2)ccc1Br,i,.,-9%,.,.,.
CCOc1ccccc1NC(=O)Cn1c(=O)ccc2cc(S(=O)(=O)N3CCCC3)ccc21,-10%,-33,-12%,-4%[46.1 µM],.,?
CCOC(=O)c1c2c(n(-c3ccc(OC)cc3)c1C)C(=O)C(=O)c1ccccc1-2,2.8µM*,.,4.5µM*,2.2µM*,?,13µM*
Nc1ncnc2c1nc(Sc1ccc(Cl)cc1)n2[C@H]1OC2COP(=O)(O)O[C@H]2[C@@H]1O (stereo not given in full),-3%,.,-13%,.,.,.
O=c1c2ccccc2c(/C=N/c2ncn[nH]2)c(O)n1Cc1ccccc1,?,-82*!,?,-18%[46.1 µM],?,-4%
N#C/C(=N\Nc1ccc(Cl)cc1)C(N)=S,?,-92*,-9%,?,?,-20%
Cc1ccc(N(C(=O)c2csnn2)C(C(=O)NC2CCCCC2)c2ccco2)cc1 (stereo not given),-18%,-62*,-18%,?,?,-3%
COc1cc(=O)n2c(c1C(=O)NCc1ccco1)CCN(Cc1cccc(C(F)(F)F)c1)CC2,-8%,.,-3%,.,.,-8%
CN1CCN(CCCN2c3ccccc3Sc3ccc(Cl)cc32)CC1,11µM*!,-29,11µM*,9.2µM*,10µM*,?
O=C(NNC(=O)c1cccs1)c1ccccc1,i,-7,-11%,.,.,27%
COCCNCC(=O)Nc1ccc(C)c(S(=O)(=O)N2CCCCC2)c1,-6%,-5,-9%,2%,0%[14.2 µM],2%
CCN1C=C(Cc2cccs2)C2=C(C1)C(c1cccs1)C(C#N)=C(N)O2 (stereo not given),i,-36,-14%,-24%,?,20µM*
O=C(CC1Sc2ccccc2NC1=O)NNc1ccc(Cl)cc1Cl (stereo not given),4.5µM*,-9,?,-27%[46.1 µM],?,-9%
COc1ccc(NC(=O)C(=O)NCC2CCCN2S(=O)(=O)c2ccc(C)cc2)cc1 (stereo not given),?,-85*,-25%,?,?,-23%
Cc1nn(CC(=O)NCCCN2CCCC2=O)c(C)c1[N+](=O)[O-],?,-37,-21%,?,11µM*,-4%
CCOC(=O)c1cnc2ccccc2c1NCc1ccco1,.,?,.,.,.,0%
c1ccc2c(c1)nc(N1CCOCC1)c1ccccc12,i,-38,-12%,-30%[46.1 µM],-20%[46.1 µM],5%
NC(Cc1ccc(Cl)cc1)c1csc(NC(=O)Nc2ccccc2)n1 (stereo not given),?,14,?,.,.,-27%
Cn1cnc([N+](=O)[O-])c1NCc1ccccc1,.,-22,.,.,.,1%
Cc1ccc(O)c(NC(=O)CCS(=O)(=O)c2nc(-c3cccs3)cc(C(F)(F)F)n2)c1,-14%[7.34 µM],-100*,-7%[7.34 µM],?,-23%[46.1 µM],?
O=C([C@@H]1CC1(c1ccccc1)c1ccccc1)N1CCOCC1,.,.,.,.,-6%,.
